One sequence from PMC7862700, “An all-to-all approach to the identification of sequence-specific readers for epigenetic DNA modifications on cytosine” can be followed below.

Common to all, as to experiment: DAPPL (digital affinity profiling via proximity ligation, sequencing); 10 mM Tris-HCl pH 7.5, 50 mM NaCl, 1 mM DTT, 4% glycerol, room temperature, 30 min; GST-TFs on glutathione beads, 16-mer random dsDNA library, 0.1% formaldehyde crosslink after washing; high values mean tight binding
In one experiment the target is T1, FLI1 (Homo sapiens, UniProt Q01543 1-452).
T1 sequence: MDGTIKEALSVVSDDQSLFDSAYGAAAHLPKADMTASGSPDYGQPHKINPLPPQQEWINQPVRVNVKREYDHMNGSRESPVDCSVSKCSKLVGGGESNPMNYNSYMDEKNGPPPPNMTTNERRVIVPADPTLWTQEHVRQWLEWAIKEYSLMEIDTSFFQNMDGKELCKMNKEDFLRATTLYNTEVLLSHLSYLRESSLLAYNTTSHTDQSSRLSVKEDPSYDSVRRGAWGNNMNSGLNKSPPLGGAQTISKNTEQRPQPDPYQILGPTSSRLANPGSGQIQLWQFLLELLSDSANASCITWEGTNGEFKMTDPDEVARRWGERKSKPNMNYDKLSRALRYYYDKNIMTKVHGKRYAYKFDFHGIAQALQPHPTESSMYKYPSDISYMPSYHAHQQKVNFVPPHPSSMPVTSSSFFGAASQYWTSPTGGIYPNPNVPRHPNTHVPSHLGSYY
Conditions: protein: recombinant; tags: N-terminal GST; dsDNA, one strand shown. In short, it runs like this:
(§1)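 Each value of binding signal is a hexamer's read frequency for a factor divided by the same hexamer's frequency in the tag-only sample. Barcoded, bead-captured GST fusions of human transcription factors made in yeast were pooled with that sample and incubated with 200 nmole of a random double-stranded 16-mer DNA library in Tris/NaCl/DTT/glycerol buffer at room temperature for 30 min. Washing, 0.1% formaldehyde crosslinking, proximity ligation, PCR and Illumina NextSeq500 sequencing followed.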

In a further experiment the target is T2, ELK1 (Homo sapiens, UniProt P19419 1-428).
T2 sequence: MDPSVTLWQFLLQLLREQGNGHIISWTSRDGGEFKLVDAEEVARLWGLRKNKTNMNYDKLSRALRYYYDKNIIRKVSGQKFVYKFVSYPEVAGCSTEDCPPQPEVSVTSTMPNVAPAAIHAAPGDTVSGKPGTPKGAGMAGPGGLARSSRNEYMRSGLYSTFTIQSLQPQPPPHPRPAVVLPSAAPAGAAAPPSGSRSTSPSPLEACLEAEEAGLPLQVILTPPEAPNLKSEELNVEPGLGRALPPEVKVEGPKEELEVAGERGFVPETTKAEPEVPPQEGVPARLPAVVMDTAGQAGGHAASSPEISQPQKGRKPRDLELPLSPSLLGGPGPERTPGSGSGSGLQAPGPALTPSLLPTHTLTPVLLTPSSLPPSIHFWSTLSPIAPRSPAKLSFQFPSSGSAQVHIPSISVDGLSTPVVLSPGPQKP
Conditions: protein: recombinant; tags: N-terminal GST; dsDNA, one strand shown. The method, boiled down: as §1

The target in a further experiment is T3, GABPA (Homo sapiens, UniProt Q06546 1-454).
T3 sequence: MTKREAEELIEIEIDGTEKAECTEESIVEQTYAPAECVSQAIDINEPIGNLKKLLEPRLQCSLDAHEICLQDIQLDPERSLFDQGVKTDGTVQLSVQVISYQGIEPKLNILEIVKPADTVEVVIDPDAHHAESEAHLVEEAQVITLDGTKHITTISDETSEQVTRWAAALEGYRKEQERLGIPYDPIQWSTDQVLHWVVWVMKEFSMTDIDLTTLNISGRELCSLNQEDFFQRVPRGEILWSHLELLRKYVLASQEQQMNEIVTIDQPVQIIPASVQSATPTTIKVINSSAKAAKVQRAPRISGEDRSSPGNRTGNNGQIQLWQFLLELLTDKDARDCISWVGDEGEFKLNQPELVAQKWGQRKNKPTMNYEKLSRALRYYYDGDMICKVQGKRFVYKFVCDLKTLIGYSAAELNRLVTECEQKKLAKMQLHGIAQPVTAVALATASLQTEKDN
Conditions: protein: recombinant; tags: N-terminal GST; dsDNA, one strand shown. The method, boiled down: as §1

The target in the next experiment is T4, ERG (Homo sapiens, UniProt P11308 1-479).
T4 sequence: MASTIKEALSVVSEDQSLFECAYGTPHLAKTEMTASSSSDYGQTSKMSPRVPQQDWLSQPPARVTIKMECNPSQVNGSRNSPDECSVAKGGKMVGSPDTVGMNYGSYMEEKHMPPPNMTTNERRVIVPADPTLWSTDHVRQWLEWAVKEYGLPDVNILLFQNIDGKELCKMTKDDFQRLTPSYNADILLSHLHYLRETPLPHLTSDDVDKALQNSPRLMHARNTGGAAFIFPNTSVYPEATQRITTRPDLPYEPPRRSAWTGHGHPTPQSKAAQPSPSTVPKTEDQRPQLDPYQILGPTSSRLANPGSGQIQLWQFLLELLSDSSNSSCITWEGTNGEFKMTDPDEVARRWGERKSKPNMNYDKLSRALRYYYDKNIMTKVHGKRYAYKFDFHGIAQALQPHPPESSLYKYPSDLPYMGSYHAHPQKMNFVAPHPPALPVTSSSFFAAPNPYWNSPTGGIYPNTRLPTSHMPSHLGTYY
As to conditions: protein: recombinant; tags: N-terminal GST; dsDNA, one strand shown. The method, boiled down: as §1

The next experiment addresses ELF1 (Homo sapiens, UniProt P32519 1-619). Conditions: protein: recombinant; tags: N-terminal GST; dsDNA, one strand shown. In short, it runs like this:
as §1

The next experiment concerns the target T5, EHF (Homo sapiens, UniProt Q9NZC4 1-300).
T5 sequence: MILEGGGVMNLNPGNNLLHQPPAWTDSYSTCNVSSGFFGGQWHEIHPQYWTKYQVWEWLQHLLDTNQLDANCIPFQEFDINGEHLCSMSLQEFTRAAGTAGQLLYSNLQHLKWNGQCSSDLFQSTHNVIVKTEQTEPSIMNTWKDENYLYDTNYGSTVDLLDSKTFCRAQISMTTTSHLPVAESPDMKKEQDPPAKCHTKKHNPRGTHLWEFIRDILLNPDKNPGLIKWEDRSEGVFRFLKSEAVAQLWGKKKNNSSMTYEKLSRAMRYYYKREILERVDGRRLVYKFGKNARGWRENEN
As to conditions: protein: recombinant; tags: N-terminal GST; dsDNA, one strand shown. In short, it runs like this: as §1

In the next experiment the target is SPI1 (Homo sapiens, UniProt P17947 1-270). As to conditions: protein: recombinant; tags: N-terminal GST; dsDNA, one strand shown. The method, boiled down: as §1
Another experiment addresses SPIB (Homo sapiens, UniProt Q01892 1-262). As to conditions: protein: recombinant; tags: N-terminal GST; dsDNA, one strand shown. In short, it runs like this:
as §1

The target of a further experiment is T6, ELK3 (Homo sapiens, UniProt P41970 1-407).
T6 sequence: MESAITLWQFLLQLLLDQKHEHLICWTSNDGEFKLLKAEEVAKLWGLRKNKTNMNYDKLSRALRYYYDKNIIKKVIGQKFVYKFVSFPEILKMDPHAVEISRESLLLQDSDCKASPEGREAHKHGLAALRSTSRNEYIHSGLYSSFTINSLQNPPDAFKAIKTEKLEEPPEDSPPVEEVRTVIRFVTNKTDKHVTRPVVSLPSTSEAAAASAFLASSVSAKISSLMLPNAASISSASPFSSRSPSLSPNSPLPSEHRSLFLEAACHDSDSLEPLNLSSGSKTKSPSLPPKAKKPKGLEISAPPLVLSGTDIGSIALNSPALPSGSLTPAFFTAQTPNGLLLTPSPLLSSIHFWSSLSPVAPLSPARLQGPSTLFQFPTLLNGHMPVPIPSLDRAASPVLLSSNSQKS
Conditions: protein: recombinant; tags: N-terminal GST; dsDNA, one strand shown. In short, it runs like this:
as §1

In the next experiment the target is T7, FEV (Homo sapiens, UniProt Q99581 1-238).
T7 sequence: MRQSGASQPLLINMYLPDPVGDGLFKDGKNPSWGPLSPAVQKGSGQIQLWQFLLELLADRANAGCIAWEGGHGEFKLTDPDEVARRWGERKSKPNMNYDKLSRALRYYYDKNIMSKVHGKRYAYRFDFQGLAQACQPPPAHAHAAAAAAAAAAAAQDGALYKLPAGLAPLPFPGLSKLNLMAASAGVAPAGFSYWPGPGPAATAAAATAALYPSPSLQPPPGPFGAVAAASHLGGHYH
Conditions: protein: recombinant; tags: N-terminal GST; dsDNA, one strand shown. The method, boiled down:
as §1

The target in a further experiment is ETV5 (Homo sapiens, UniProt P41161 1-510). As to conditions: protein: recombinant; tags: N-terminal GST; dsDNA, one strand shown. In short, it runs like this:
as §1

The next experiment has as its target HSF1 (Homo sapiens, UniProt Q00613 1-529). As to conditions: protein: recombinant; tags: N-terminal GST; chain copies: 3; dsDNA, one strand shown. In short, it runs like this: as §1
Another experiment addresses T8, SPIC (Homo sapiens, UniProt Q8N5J4 1-248).
T8 sequence: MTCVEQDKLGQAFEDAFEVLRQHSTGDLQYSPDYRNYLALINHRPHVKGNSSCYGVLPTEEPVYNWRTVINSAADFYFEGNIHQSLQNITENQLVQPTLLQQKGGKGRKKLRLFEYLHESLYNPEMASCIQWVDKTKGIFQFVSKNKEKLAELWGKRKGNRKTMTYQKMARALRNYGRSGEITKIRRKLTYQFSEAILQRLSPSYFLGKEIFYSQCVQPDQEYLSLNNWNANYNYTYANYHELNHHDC
As to conditions: protein: recombinant; tags: N-terminal GST; dsDNA, one strand shown. The method, boiled down:
as §1

For another experiment, the target named is ELF4 (Homo sapiens, UniProt Q99607 1-663). As to conditions: protein: recombinant; tags: N-terminal GST; dsDNA, one strand shown. The method, boiled down: as §1
In a further experiment the target is T9, ELK4 (Homo sapiens, UniProt P28324-2 1-405).
T9 sequence: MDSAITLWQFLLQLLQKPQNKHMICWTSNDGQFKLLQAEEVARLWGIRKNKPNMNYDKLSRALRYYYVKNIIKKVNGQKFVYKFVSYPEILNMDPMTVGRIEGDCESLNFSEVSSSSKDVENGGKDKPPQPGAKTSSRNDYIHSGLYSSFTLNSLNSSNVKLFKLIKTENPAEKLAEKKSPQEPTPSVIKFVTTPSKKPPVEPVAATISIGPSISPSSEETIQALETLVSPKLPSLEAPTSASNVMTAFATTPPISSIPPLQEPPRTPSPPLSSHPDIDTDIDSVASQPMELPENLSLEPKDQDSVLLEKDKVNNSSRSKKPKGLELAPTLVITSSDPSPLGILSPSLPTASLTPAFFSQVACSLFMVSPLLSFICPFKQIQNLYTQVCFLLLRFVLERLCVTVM
As to conditions: protein: recombinant; tags: N-terminal GST; dsDNA, one strand shown. The method, boiled down: as §1

A further experiment deals with T10, ETV2 (Homo sapiens, UniProt O00321 1-342).
T10 sequence: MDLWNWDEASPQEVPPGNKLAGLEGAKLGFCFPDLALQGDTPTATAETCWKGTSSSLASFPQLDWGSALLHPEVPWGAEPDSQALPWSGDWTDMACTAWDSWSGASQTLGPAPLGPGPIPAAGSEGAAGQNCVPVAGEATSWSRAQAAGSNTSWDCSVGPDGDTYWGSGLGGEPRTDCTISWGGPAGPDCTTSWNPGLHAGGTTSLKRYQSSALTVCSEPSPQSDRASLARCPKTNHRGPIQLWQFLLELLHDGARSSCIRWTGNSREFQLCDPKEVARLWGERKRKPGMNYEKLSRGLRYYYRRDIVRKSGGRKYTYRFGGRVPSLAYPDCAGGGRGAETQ
As to conditions: protein: recombinant; tags: N-terminal GST; dsDNA, one strand shown. In short, it runs like this:
as §1

A further experiment has as its target T11, ELF3 (Homo sapiens, UniProt P78545 1-371).
T11 sequence: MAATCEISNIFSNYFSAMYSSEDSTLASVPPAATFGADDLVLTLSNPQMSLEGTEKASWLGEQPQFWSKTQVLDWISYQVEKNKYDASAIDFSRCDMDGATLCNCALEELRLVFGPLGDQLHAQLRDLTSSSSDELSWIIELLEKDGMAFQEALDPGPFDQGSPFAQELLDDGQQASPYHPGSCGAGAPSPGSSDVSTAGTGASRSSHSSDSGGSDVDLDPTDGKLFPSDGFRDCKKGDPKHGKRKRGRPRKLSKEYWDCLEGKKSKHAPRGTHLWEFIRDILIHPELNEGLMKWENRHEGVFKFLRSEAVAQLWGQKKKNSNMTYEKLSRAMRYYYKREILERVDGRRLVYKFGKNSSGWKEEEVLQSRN
Conditions: protein: recombinant; tags: N-terminal GST; dsDNA, one strand shown. In short, it runs like this: as §1

In another experiment the target is CRX (Homo sapiens, UniProt O43186 1-299). Conditions: protein: recombinant; tags: N-terminal GST; dsDNA, one strand shown. The method, boiled down:
as §1

A further experiment has as its target ETV1 (Homo sapiens, UniProt P50549 1-477). Conditions: protein: recombinant; tags: N-terminal GST; dsDNA, one strand shown. In short, it runs like this: as §1

SPIB, sequence (Q01892 whole entry): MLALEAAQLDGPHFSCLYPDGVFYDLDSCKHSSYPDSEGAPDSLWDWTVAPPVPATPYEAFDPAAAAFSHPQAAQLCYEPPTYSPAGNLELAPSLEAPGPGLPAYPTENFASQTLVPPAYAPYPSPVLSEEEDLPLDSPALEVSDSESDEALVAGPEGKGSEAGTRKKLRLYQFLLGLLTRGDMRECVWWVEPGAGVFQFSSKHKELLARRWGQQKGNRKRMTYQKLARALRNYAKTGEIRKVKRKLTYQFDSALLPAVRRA
ETV5, sequence (P41161 whole entry): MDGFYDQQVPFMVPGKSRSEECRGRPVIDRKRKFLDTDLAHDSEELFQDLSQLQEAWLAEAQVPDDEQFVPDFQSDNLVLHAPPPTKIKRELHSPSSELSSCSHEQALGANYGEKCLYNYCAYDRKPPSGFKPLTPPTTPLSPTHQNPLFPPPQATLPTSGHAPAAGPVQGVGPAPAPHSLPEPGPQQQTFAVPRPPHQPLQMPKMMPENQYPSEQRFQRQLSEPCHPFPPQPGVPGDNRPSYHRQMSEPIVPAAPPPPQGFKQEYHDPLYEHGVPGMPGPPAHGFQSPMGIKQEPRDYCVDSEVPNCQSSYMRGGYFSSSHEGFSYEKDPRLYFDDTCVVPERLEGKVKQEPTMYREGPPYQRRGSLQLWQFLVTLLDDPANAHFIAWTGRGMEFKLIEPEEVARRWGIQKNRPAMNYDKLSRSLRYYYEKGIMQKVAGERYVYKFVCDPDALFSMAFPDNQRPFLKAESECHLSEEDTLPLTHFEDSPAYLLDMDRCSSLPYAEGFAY
CRX, sequence (O43186 whole entry): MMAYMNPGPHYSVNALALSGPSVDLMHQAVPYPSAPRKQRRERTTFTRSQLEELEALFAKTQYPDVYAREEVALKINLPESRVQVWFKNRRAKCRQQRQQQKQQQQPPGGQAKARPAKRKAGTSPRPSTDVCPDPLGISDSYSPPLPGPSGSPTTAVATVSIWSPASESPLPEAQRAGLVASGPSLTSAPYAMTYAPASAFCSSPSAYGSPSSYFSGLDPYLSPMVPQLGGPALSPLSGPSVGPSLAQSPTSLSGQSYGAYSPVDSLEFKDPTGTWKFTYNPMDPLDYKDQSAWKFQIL
ELF1, sequence (P32519 whole entry): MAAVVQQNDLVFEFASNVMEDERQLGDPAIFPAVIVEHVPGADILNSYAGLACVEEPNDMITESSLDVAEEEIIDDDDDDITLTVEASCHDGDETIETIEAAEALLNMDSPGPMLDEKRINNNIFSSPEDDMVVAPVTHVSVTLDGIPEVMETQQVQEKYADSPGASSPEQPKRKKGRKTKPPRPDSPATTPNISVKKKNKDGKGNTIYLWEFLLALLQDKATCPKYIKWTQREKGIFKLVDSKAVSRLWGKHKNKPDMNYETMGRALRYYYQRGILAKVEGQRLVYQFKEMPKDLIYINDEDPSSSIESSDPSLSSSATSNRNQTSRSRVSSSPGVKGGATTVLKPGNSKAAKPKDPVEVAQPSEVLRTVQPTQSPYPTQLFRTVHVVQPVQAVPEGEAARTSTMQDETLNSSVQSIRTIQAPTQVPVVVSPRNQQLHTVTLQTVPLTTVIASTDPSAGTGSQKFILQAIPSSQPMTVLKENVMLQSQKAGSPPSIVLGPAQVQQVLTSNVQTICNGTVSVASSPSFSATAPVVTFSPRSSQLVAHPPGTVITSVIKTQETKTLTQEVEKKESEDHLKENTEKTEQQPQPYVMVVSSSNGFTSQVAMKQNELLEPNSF
ETV1, sequence (P50549 whole entry): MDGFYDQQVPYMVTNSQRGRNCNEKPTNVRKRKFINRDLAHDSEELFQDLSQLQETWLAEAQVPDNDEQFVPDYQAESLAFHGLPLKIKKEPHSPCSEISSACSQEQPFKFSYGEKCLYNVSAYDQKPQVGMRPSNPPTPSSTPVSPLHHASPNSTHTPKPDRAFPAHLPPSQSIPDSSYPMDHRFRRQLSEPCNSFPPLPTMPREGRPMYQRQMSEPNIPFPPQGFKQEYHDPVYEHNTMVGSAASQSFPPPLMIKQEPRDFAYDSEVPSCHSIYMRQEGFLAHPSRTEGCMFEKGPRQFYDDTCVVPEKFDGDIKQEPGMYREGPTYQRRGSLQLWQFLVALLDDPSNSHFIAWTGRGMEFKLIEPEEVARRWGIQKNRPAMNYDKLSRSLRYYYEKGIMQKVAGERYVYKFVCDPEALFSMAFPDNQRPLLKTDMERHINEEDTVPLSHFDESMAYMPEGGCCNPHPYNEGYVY
ELF4, sequence (Q99607 whole entry): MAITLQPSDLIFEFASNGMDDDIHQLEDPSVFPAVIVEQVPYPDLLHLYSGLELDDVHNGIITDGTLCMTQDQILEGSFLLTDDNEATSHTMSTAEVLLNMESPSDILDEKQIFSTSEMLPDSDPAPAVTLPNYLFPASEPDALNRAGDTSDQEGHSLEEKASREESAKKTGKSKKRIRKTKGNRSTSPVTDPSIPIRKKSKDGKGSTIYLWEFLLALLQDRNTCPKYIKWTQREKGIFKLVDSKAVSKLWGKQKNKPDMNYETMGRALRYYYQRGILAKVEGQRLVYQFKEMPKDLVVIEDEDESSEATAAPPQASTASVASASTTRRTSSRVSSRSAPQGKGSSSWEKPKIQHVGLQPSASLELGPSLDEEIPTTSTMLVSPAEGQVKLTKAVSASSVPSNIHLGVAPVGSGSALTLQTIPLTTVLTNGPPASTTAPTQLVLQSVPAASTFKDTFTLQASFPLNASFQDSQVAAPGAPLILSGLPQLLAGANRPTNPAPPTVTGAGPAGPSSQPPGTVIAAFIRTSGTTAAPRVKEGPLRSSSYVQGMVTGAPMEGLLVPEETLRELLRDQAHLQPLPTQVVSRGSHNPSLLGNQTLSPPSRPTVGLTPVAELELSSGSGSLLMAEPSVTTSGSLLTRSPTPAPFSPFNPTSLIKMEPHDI
HSF1, sequence (Q00613 whole entry): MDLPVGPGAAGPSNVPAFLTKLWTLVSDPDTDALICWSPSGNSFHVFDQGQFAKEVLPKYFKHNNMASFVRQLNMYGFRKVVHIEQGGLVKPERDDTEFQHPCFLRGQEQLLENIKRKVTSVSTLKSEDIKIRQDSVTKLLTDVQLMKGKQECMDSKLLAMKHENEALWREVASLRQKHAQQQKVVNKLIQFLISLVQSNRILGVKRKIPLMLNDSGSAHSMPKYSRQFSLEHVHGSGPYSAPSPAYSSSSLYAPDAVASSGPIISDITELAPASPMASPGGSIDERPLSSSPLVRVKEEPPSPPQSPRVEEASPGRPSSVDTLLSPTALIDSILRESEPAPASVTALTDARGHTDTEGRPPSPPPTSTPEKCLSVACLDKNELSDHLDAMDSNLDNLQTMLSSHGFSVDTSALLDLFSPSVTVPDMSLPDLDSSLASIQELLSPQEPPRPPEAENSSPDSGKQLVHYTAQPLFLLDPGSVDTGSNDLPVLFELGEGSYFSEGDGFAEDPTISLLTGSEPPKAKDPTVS

As for AAATTA, the binding signal with FLI1 was 1.27 fold enrichment (6-mer frequency, TF over GST control); with ELK1, 1.18 fold enrichment (6-mer frequency, TF over GST control); in the experiment with GABPA it was 1.29 fold enrichment (6-mer frequency, TF over GST control); in the experiment with ERG it was 1.28 fold enrichment (6-mer frequency, TF over GST control); with ELF1 it was 1.29 fold enrichment (6-mer frequency, TF over GST control); in the experiment with EHF, 1.19 fold enrichment (6-mer frequency, TF over GST control). Moreover, the binding signal is 1.22 fold enrichment (6-mer frequency, TF over GST control) with SPI1; 1.26 fold enrichment (6-mer frequency, TF over GST control) in the experiment with SPIB; 1.29 fold enrichment (6-mer frequency, TF over GST control) with ELK3; 1.19 fold enrichment (6-mer frequency, TF over GST control) in the experiment with FEV; 1.26 fold enrichment (6-mer frequency, TF over GST control) in the experiment with ETV5; 1.44 fold enrichment (6-mer frequency, TF over GST control) with HSF1. The binding signal was 1.21 fold enrichment (6-mer frequency, TF over GST control) in the experiment with SPIC; 1.23 fold enrichment (6-mer frequency, TF over GST control) in the experiment with ELF4; 1.28 fold enrichment (6-mer frequency, TF over GST control) in the experiment with ELK4; 1.4 fold enrichment (6-mer frequency, TF over GST control) with ETV2; 1.31 fold enrichment (6-mer frequency, TF over GST control) with ELF3; 1.65 fold enrichment (6-mer frequency, TF over GST control) in the experiment with CRX. In addition, in the experiment with ETV1, the binding signal was 1.2 fold enrichment (6-mer frequency, TF over GST control).
